Values joined by “and” are separate entries in the source; they are usually repeats but may differ in a detail not shown here. Identical values can stand only once. Inconclusive results are not listed. The source holds several records for some structures; these can differ, active in one and inactive in another. Active and inactive are the calls of the source. The calls were made as follows, unless noted: active = hit-call score of the fitted dose curve at least 0.9, where 1 is the maximum; inactive = score below 0.9.
Tests used:
[1] = CCTE_Shafer_MEA_dev_per_network_spike_spike_percent: CCTE's Neural Network Formation Assay for Percent of Spikes in a Network Spike, Shafer Lab (AID 2284054)
Procedure, shortened: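 Metric: fraction of spikes falling in a 0.05 s window at network-spike peaks. Recordings were made on days 5, 7, 9 and 12 and collapsed by trapezoidal AUC. Cultures were rat cortical neurons on MEA plates, dosed continuously from plating, re-dosed at media changes.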

[2] = system: DIO3 (gene 1735); test: CCTE_GLTED_hDIO3: CCTE's human Deiodinase 3 (DIO3) Inhibition Assay, Great Lakes Toxicology and Ecology Division (GLTED) Lab (AID 2284055; active = hit-call score of the fitted dose curve at least 0.9, where 1 is the maximum;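 also: potency is for inhibition seen as loss of released iodide signal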)
Procedure, shortened: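 hDIO3 (adenovirus-expressed) + test chemical, 3 h incubation; free iodide quantified by Sandell-Kolthoff reaction, absorbance read-out. DMSO negative control, n=3.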

[3] = CCTE_Shafer_MEA_dev_LDH: CCTE's Lactate Dehydrogenase Assay for Cytotoxicity in the Neural Network Formation Assay, Shafer Lab (AID 2284068; active = hit-call score of the fitted dose curve at least 0.9, where 1 is the maximum;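 also: exposure for twelve days from plating with re-dosing on DIV 5 and 9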)
Procedure, shortened: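 Rat cortical primary neurons, MEA culture; dosing day 0–12, full medium plus compound exchange DIV 5, 9. Read-out: LDH enzyme activity, spectrophotometric. DMSO = negative control/baseline; signal loss → cytotoxicity.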

[4] = CCTE_Shafer_MEA_acute_AB: CCTE's Alamar Blue Assay for Cytotoxicity in the Neural Acute Assay, Shafer Lab (AID 2284069; active = hit-call score of the fitted dose curve at least 0.9, where 1 is the maximum;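 also: active compounds lower the viability signal compared with DMSO wells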)
Procedure, shortened: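 Read-out: resazurin fluorescence (ex 544, em 590 nm) after CTB reagent at 1:6 dilution in fresh media. Cells: primary rat cortical neuron networks, DIV 13 or 15, chemically exposed on MEA plates; DMSO as negative control/baseline.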

[5] = CCTE_Shafer_MEA_dev_AB: CCTE's Alamar Blue Assay for Cytotoxicity in the Neural Network Formation Assay, Shafer Lab (AID 2284083; active = hit-call score of the fitted dose curve at least 0.9, where 1 is the maximum;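 also: resazurin reduction fluorescence as viability of cultured neurons; twelve days of exposure from plating with re-dosing on DIV 5 and 9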)
Procedure, shortened: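 Rat cortical primary cultures, 1.5 x 10^5 cells/well on MEA; continuous compound exposure over 12 days of network development, re-dosed with full medium change DIV 5 and 9. Alamar Blue fluorescence; loss of signal = cytotoxicity vs DMSO baseline.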

[6] = CCTE_Shafer_MEA_dev_mutual_information_norm: CCTE's Neural Network Formation Assay for Mutual Information Normalization, Shafer Lab (AID 2284091);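 as to AC50: mutual information between electrodes summarised as area under curve across four recording days; potency is for a decrease in mutual information relative to DMSO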
Procedure, shortened: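 Shared information across electrodes, tracked on days 5, 7, 9 and 12 of network development and collapsed as trapezoidal area under the curve. Rat cortical cultures were treated continuously from plating, with treatment renewed at feeds on DIV 5 and 9; DMSO baseline, negative-direction fit.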

[7] = CCTE_Shafer_MEA_dev_correlation_coefficient_mean: CCTE's Neural Network Formation Assay for Mean Correlation Coefficient, Shafer Lab (AID 2284093);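 as to AC50: well mean pairwise spike train correlation integrated as AUC over recording days 5 to 12; potency fitted for loss of correlation relative to DMSO vehicle wells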
Procedure, shortened: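 Rat cortical cultures, 1.5 x 10^5 cells/well, dosed from day 0 for 12 days. Spontaneous spikes recorded DIV 5/7/9/12; electrode-pair correlation coefficients averaged, AUC taken. Fit in loss direction vs DMSO.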

[8] = UKN2_HCS_IMR90_neural_migration: University of Konstanz (UKN) Leist Lab Neural Crest Cell Migration Assay in human induced IMR90 Pluripotent Stem Cells (UKN2) (AID 2284204); conditions: actives raise or lower the signal
Procedure, shortened: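 High-content imaging of calcein-AM and Hoechst stained cells quantifies migration into a stopper-defined gap after 24 h compound exposure. Neural crest cells from IMR90 iPSC migrated 24 h in EGF/FGF N2-S medium before dosing; DMSO baseline.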

[9] = IUF_NPC1b_proliferation_BrdU_72hr: Leibniz Research Institute for Environmental Medicine (IUF) 72-hour Neural Progenitor Cell Bromodeoxyuridine (BrdU) Proliferation Assay (NPC1b) (AID 2284207)
Procedure, shortened: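 Human fetal cortex-derived (GW 16-19) neural progenitor spheres, 0.25-0.35 mm, one per well in EGF/FGF proliferation medium, exposed to compound for 72 h at 37C, pH 7.2-7.6. BrdU incorporation over the final 16 h read by luminescence ELISA, relative to DMSO.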

[10] = IUF_NPC1a_proliferation_area_72hr: Leibniz Research Institute for Environmental Medicine (IUF) 72-hour Neural Progenitor Cell Proliferation Area Assay (NPC1a) (AID 2284208)
Procedure, shortened: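 Single 0.25–0.35 mm human fetal neural progenitor spheres in proliferation medium with EGF and FGF, exposed 72 h from plating without renewal at 37C, pH 7.2-7.6. Sphere area growth measured by automated phase-contrast imaging, relative to DMSO.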

[11] = IUF_NPC1_viability_72hr: Viability Assessment at 72 hours in the Leibniz Research Institute for Environmental Medicine (IUF) Neural Progenitor Cell Proliferation Assay (NPC1) (AID 2284209)
Procedure, shortened: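 Alamar blue fluorescence (RFU) after 72 h exposure, normalized to DMSO baseline. hNPC spheres from GW 16-19 fetal cortex, single sphere per well in growth-factor medium; no compound renewal.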

[12] = CCTE_Mundy_HCI_Cortical_Synap_Neur_Matur_NeuriteSpotCountPerNeuriteLength: CCTE's Synaptogenesis and Neurite Maturation Assay in rat cortical cells for Neurite Spot Count per Neurite Length, Mundy Lab (AID 2284210)
Procedure, shortened: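 Synaptophysin spots per unit neurite length, measured by automated imaging of MAP2/synaptophysin/Hoechst-stained neurons. Cultures from rat cortex received chemical at DIV 7 with media change through DIV 12; glial growth arrested by AraC at DIV 5; DMSO baseline.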

[13] = CCTE_Mundy_HCI_Cortical_Synap_Neur_Matur_BPCount: CCTE's Synaptogenesis and Neurite Maturation Assay in rat cortical cells for Branch Point Count, Mundy Lab (AID 2284211)
Procedure, shortened: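 In this multiplexed morphology assay, cortical cells from rat receive chemicals at DIV 7 and are fixed at DIV 12, then immunostained and imaged; branch points are counted, with DMSO as baseline.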

[14] = CCTE_Mundy_HCI_Cortical_NOG_NeuriteCount: CCTE's Neurite Outgrowth Assay in rat cortical cells for Neurite Count, Mundy Lab (AID 2284212);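 also: cells fixed about two days after chemical exposure began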
Procedure, shortened: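 Rat cortical primary cells; compound added 2 h post-plating, 1/10 dilution of working solution. Anti-betaIII-tubulin/AF488 ICC; ArrayScan neurite count vs DMSO.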

[15] = CCTE_Mundy_HCI_Cortical_NOG_NeuriteLength: CCTE's Neurite Outgrowth Assay in rat cortical cells for Neurite Length, Mundy Lab (AID 2284213);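 as to AC50: neurites imaged about 48 to 50 h after chemical exposure began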
Procedure, shortened: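 First, rat primary cortical cells were plated and, 2 h later, given test chemical as a 1/10 dilution. Finally, βIII-tubulin immunostaining enabled automated imaging of neurite length.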

[16] = CCTE_Mundy_HCI_Cortical_Synap_Neur_Matur_NeuriteLength: CCTE's Synaptogenesis and Neurite Maturation Assay in rat cortical cells for Neurite Length, Mundy Lab (AID 2284214)
Procedure, shortened: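 Read-out: high-content imaging of MAP2-labelled neurites, with synaptophysin and Hoechst co-stain, in rat cortical cultures fixed at DIV 12. Activity fitted in positive direction relative to DMSO baseline.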

[17] = CCTE_Mundy_HCI_Cortical_Synap_Neur_Matur_NeuriteSpotCountPerNeuron: CCTE's Synaptogenesis and Neurite Maturation Assay in rat cortical cells for Neurite Spot Count per Neuron Count, Mundy Lab (AID 2284215)
Procedure, shortened: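 Rat primary cortical cultures given AraC at DIV 5, dosed from DIV 7 to DIV 12 with media change. Fixed, stained for MAP2, synaptophysin and Hoechst; neurite-associated synaptophysin puncta per neuron quantified by high-content imaging versus DMSO.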

[18] = CCTE_Mundy_HCI_Cortical_Synap_Neur_Matur_SynapseCount: CCTE's Synaptogenesis and Neurite Maturation Assay in rat cortical cells for Synapse Count, Mundy Lab (AID 2284218)
Procedure, shortened: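 Read-out: synapse number per neuron, automated high-content imaging of fixed cells immunostained for MAP2 and synaptophysin plus Hoechst nuclei. Rat primary cortical cultures, AraC at DIV 5, chemical dosing DIV 7–12. Positive-direction fit relative to DMSO.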

[19] = CCTE_Shafer_MEA_acute_LDH: CCTE's Lactate Dehydrogenase Assay for Cytotoxicity in the Neural Acute Assay, Shafer Lab (AID 2284086; active = hit-call score of the fitted dose curve at least 0.9, where 1 is the maximum;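 also: active means LDH release rises above DMSO vehicle level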)
Procedure, shortened: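 LDH absorbance at 490 nm in medium taken right after 40-min compound exposure; rat primary cortical neuron networks on MEA plates, days post-plating 13 or 15. Increase over DMSO baseline scored as cytotoxicity.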

[20] = TAMU_PeakParms_SingleDonor1434_Chronotropy: Texas A&M University (TAMU) 1.5-hr Human Induced Pluripotent Stem Cell (iPSC)-derived Cardiomyocytes Calcium (Ca+2) Flux Assay for Cardiotoxicity: Chronotropy (changes in peak frequency) (AID 2284217); conditions: actives raise or lower the signal
Procedure, shortened: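 iPSC-CMs, donor 1434; 4 conc (0.2–100 uM), 0.5% v/v DMSO, 90 min, 37C/5% CO2; Ca2+ flux fluorescence → peak.freq.avg; peak.freq.avg = 0 dropped; bidirectional fit vs DMSO; EC05 POD.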

Measured: AC50

Oc1ccc(C(c2ccc(O)cc2)(C(F)(F)F)C(F)(F)F)cc1
inactive: [1] | [4] | [5] | [6] | [7]
active: [2] 136 µM | [3] 10 µM and 13.1 µM | [5] 16 µM

O=S(=O)(O)C(F)(F)C(F)(F)C(F)(F)C(F)(F)F
not listed: [2] | [4] | [5] | [19] | [20]
inactive: all other assays above

c1ccc(-c2ccccc2)cc1
inactive: [19]

CCSC(=O)N(CC)C1CCCCC1
inactive: [4] | [19]

COS(=O)(=O)OC
inactive: [4]

CCC(C)(c1ccc(O)cc1)c1ccc(O)cc1
inactive: [1] | [4] | [5] | [19] | [6] | [7]

O=C(NC(=O)c1c(F)cccc1F)Nc1cc(Cl)c(OC(F)(F)C(F)F)c(Cl)c1
inactive: [4]

CC(c1ccc(O)cc1)(c1ccc(O)cc1)c1ccc(O)cc1
inactive: [4]

CCC(C)(CC)c1cc(NC(=O)c2c(OC)cccc2OC)on1
inactive: [4] | [19]

O=C(O)C(F)(F)C(F)(F)C(F)(F)C(F)(F)C(F)(F)C(F)(F)C(F)(F)C(F)(F)C(F)(F)F
active: [2] 89.4 µM and 74.2 µM

C=CC(N)=O
not listed: [2] | [8]
inactive: all other assays above

O=C(O)C(F)(F)C(F)(F)C(F)(F)C(F)(F)C(F)(F)F
inactive: [1] | [3] | [4] | [19] | [6] | [7]

CN(C)CCO
inactive: [4] | [19]

NS(=O)(=O)C(F)(F)C(F)(F)C(F)(F)C(F)(F)C(F)(F)C(F)(F)C(F)(F)C(F)(F)F
inactive: [1] | [5] | [6] | [7]
active: [1] 4.59 µM | [3] 27.6 µM and 23.6 µM | [5] 24 µM | [7] 22.6 µM

CCOP(=S)(OCC)SCSC(C)(C)C
active: [1] 23.1 µM and 28.7 µM | [3] 15.1 µM and 29.5 µM | [5] 18.7 µM and 82.5 µM | [6] 23.4 µM and 21.7 µM | [7] 23.3 µM and 24.2 µM | [12] 23 µM | [13] 80.7 µM and 23.2 µM | [15] 91 µM and 79.2 µM | [16] 81.5 µM and 17.5 µM | [17] 81 µM and 22.9 µM | [18] 79.7 µM and 22.9 µM
inactive: [8] | [9] | [10] | [11] | [12]

CC(C)C(=O)OCC(C)(C)C(OC(=O)C(C)C)C(C)C (stereo unspecified)
inactive: [19]

Nc1ccc(-c2ccc(N)cc2)cc1
inactive: [19]

CCCCCCCCCc1ccc(O)cc1
inactive: [4] | [19]
active: [2] 17.4 µM

ClC1=C(Cl)[C@]2(Cl)[C@@H]3[C@@H]4C[C@@H]([C@H]5O[C@@H]45)[C@@H]3[C@@]1(Cl)C2(Cl)Cl
inactive: [4] | [19]
active: [1] 15 µM | [3] 11.3 µM | [5] 22.4 µM | [6] 15 µM | [7] 23.6 µM | [12] 25.5 µM | [15] 8.83 µM | [16] 12.8 µM | [17] 13 µM | [20] 4.73 µM | [18] 13.2 µM

From PubChem BioAssay (EPA / NIEHS)
